HCV inhibitor: qHTS Assay for Inhibitors of Hepatitis C Virus (HCV). Potency, µM (series often up to 41.8 µM), hits mostly inhibitors. Huh7.5.1 HCVcc-Cre infection, luciferase reporter, 44 h. 3.4% of 340,000 active; active = well fitted inhibition curve with a large enough effect; inconclusive = small, poorly fitted or top-dose-only effect, or another doubt; inactive = no such curve, though single readings can be large or run the other way
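Cells seeded at 1,000/well and cultured 4 h, then compounds added followed by HCVcc-Cre virus (~0.5 moi). After 44 h further culture, luciferase substrate was added, plates held 15 min at room temperature, and luminescence read for 15 sec.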
VACV Venus inh: qHTS for Stage-Specific Inhibitors of Vaccinia Orthopoxvirus: Venus Reporter Primary qHTS; Vaccinia virus Venus reporter expression, fluorescence; Potency, µM (series often up to 36.5 µM), hits mostly inhibitors; 0.46% of 330,000 active; calls by dose curve; tested in A549 cells; note: nearly all actives have a fitted effect of over 30% in size
HCMV antiviral: qHTS Assay for inhibitors of the human cytomegalovirus (HCMV); 4.5% of 410,000 active; HFF cells, HCMV-luciferase reporter, 72 h; active compounds read low; activity change, negative = inhibition, % at 57.5 µM; AID 1259415, 2018; in the data active = activity change below about -60%; inconclusive = no clear call, values can overlap the other calls; inactive = above about -39%
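HFF cells seeded 16 h at 37C, treated with compounds, infected with luciferase-reporter HCMV at MOI 1 PFU/cell; luciferase read at 72 h post infection, normalized to buffer-only and Salinomycin controls.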
VACV mCherry inh: qHTS for Stage-Specific Inhibitors of Vaccinia Orthopoxvirus: mCherry Reporter Primary qHTS; 0.63% of 310,000 active; AID 720579, 2013; Potency, µM (doses to about 36.5 µM), usual class: inhibitors; Vaccinia virus mCherry reporter infection, fluorescence; calls by dose curve; tested in A549 cells; note: nearly all actives have a fitted effect of over 35% in size
FMDV antiviral: High Throughput Screening for Foot and Mouth Disease Virus Antivirals; AID 1159524, 2015; 1.2% of 410,000 active; Potency, µM (doses to about 57.9 µM), hits mostly inhibitors; FMDV antiviral cell-based qHTS; calls by dose curve; tested in HEK293T cells; note: read-out not given here; nearly all actives have a fitted effect of over 45% in size
Large screens that a line does not name were inactive. Compounds with a hit are over-represented: about 7.3% of the library has one in this group of screens.

CC(O)(COc1ccccc1)c1ccc2c(c1)CN(Cc1ccccn1)CCO2 (configuration not stated)	none (no result: HCV inhibitor, HCMV antiviral)
CCCCNC(=O)c1nc2cc(C)c(C)cc2nc1-c1cccc(C(F)(F)F)c1	HCMV antiviral -93.8 (no result: HCV inhibitor, VACV Venus inh, VACV mCherry inh, FMDV antiviral)
OCCOc1ccccc1	none
Cc1ccc(C#N)c(SCCN2CCCCC2)n1	none
Oc1ccc(Cc2ccc(Cl)cc2)c(O)c1	HCMV antiviral -62.1, VACV mCherry inh inconclusive
COc1ccc2c(c1)/C(=C\c1cccc(/C=C3/C(=O)Nc4ccc(OC)cc43)n1)C(=O)N2	HCV inhibitor 2.82µM, HCMV antiviral -98.0, FMDV antiviral 7.08µM
CN(C)c1ccc(C=Nc2cnc3ccccc3c2)cc1	none (no result: HCV inhibitor, HCMV antiviral, FMDV antiviral)
COc1cc(CNCc2ccc(OC)c(OC)c2OC)cc(OC)c1	HCV inhibitor 10µM (no result: VACV Venus inh, VACV mCherry inh)
CN(C)CCNC(=O)/C(=C/c1ccc(-c2ccc(Cl)cc2Cl)o1)NC(=O)c1ccccc1	HCV inhibitor 10µM, VACV Venus inh 11µM, HCMV antiviral inconclusive, VACV mCherry inh inconclusive, FMDV antiviral inconclusive
Brc1cc2ccccc2[n+](Cc2ccccc2)c1	HCV inhibitor inconclusive, HCMV antiviral -101
COc1cc2c(cc1OC)C(c1cc(OC)c(O)c(OC)c1)CC(=O)N2 (configuration not stated)	none (no result: HCV inhibitor)
COc1ccccc1NS(=O)(=O)c1cccc(NC(=O)c2sc3ccccc3c2Cl)c1	HCV inhibitor inconclusive, HCMV antiviral -68
CCC(=O)NC(=S)Nc1ccc(-c2nc3ccccc3s2)cc1	none (no result: VACV mCherry inh)
Cc1ccc(C)c(-c2cc(C(=O)Nc3sc(C)c(C)c3C(N)=O)c3ccccc3n2)c1	HCV inhibitor 11.2µM, FMDV antiviral 22.4µM (no result: VACV Venus inh, VACV mCherry inh)
CCOc1ccc(/C=C2\SC(=S)N(CCC(=O)O)C2=O)cc1	HCMV antiviral -64.4, FMDV antiviral 0.316µM
NC(=O)NC1CCCc2c1[nH]c1ccc(Cl)cc21 (configuration not stated)	HCV inhibitor 6.3µM
CCc1ccc(NC(=O)CN2C(=O)C(c3ccc(F)cc3)=NC2(C)C)cc1	HCMV antiviral inconclusive (no result: HCV inhibitor)
Cc1cc(C)cc(OCC(=O)NCC2(N3CCOCC3)CCCCC2)c1	none (no result: HCV inhibitor)
Cc1ccc(COC(=O)c2nn(C)c(=O)c3ccccc23)cc1	HCV inhibitor 10µM, HCMV antiviral -92, FMDV antiviral inconclusive
CCOc1ccc(NC(=O)Cn2c(=O)n(CCCCC(=O)NCc3ccc4c(c3)OCO4)c(=O)c3ccccc32)cc1	VACV Venus inh inconclusive, HCMV antiviral -76.4, VACV mCherry inh inconclusive, FMDV antiviral inconclusive (no result: HCV inhibitor)
O=C(CSc1nc(=O)[nH]c2c1CCC2)NCc1ccc(Cl)cc1	none (no result: HCV inhibitor)
CCC(=O)Nc1ccc2c(c1)OCCO2	none (no result: VACV Venus inh, VACV mCherry inh)
CCC(=O)Nc1ccc2nc(SCCOc3ccc(C)cc3OC)sc2c1	none (no result: HCV inhibitor)
CCOc1ccc2[nH]c3c(N4CCN(c5ccccn5)CC4)ncnc3c2c1	HCV inhibitor 1µM, HCMV antiviral inconclusive, FMDV antiviral inconclusive (no result: VACV Venus inh, VACV mCherry inh)
O=[N+]([O-])c1cc(-c2ccccc2)cc([N+](=O)[O-])c1O	HCMV antiviral -86.8, FMDV antiviral inconclusive
Cc1ccccc1NC(=O)COc1ccccc1C(=O)Nc1ccccc1	none (no result: HCV inhibitor, HCMV antiviral, FMDV antiviral)
O=C(O)C1CCCC2CN3CCc4c([nH]c5ccccc45)C3C(O)C21 (configuration not stated)	HCMV antiviral -71.6
O=C(NCc1ccncc1)c1cnn(-c2nccc(-c3cccs3)n2)c1C1CC1	none (no result: HCV inhibitor, HCMV antiviral)
Cc1nc2ccc(S(=O)(=O)N(C)CC(=O)Nc3ccc(Br)c(C)c3)cc2s1	HCMV antiviral inconclusive, FMDV antiviral inconclusive (no result: HCV inhibitor)
CCOCCCNC(=O)c1cc(=O)[nH]c2ccc(S(=O)(=O)N3CCCC3)cc12	none (no result: HCV inhibitor)
Cc1ccc(NC(=O)N2CCN(c3cc(-c4noc(C)n4)ccc3C)CC2)c(C)c1	none (no result: HCV inhibitor)
Cc1c(C(=O)NCC2(N3CCOCC3)CCCCC2)cnn1-c1nccc(-c2ccccc2F)n1	none (no result: HCV inhibitor, HCMV antiviral)
COC(=O)c1ccc(N2CCCCC2)c(NC(=O)c2ccco2)c1	HCV inhibitor 1.4µM, HCMV antiviral inconclusive, FMDV antiviral inconclusive
Cc1nc2ccc(NS(=O)(=O)c3cccc([N+](=O)[O-])c3)cc2s1	HCV inhibitor 11µM, HCMV antiviral inconclusive
CCCCCc1c(-c2ccc(F)cc2F)ncn1CCc1ccccc1OC	HCMV antiviral inconclusive, FMDV antiviral inconclusive (no result: HCV inhibitor)
CCOc1c(Br)cc(CNc2ccc3c(c2)OCCO3)cc1OC	HCV inhibitor inconclusive, VACV Venus inh inconclusive, HCMV antiviral -82, VACV mCherry inh inconclusive, FMDV antiviral 25µM
O=C(O)c1cc(N/N=C/c2ccc(N3CCOCC3)cc2)ccc1Cl	FMDV antiviral 14.1µM (no result: VACV Venus inh, VACV mCherry inh)
Cc1ccc(-c2cc(-c3ccc(C)cc3)[n+](-c3ccc(C(=O)O)cc3)c(-c3ccc(C)cc3)c2)cc1	none
O=C(CC1(O)C(=O)N(Cc2ccccc2)c2ccc(Br)cc21)c1ccccc1 (configuration not stated)	none (no result: HCV inhibitor)
S=C(NCc1ccc(Cl)cc1Cl)NC1CCCCC1	HCV inhibitor inconclusive, VACV Venus inh inconclusive, HCMV antiviral -78, VACV mCherry inh inconclusive
CCCN(CCC)CCNC(=O)C1CCN(c2nc3ccc(CC)cc3s2)CC1	HCMV antiviral -98 (no result: HCV inhibitor)
CCCOc1ccc(C2C(=O)N(C3CCCCCC3)CC(=O)N2C(C)C)cc1OC (configuration not stated)	none (no result: HCV inhibitor)
CC(Cc1ccc(O)c(O)c1)C(C)Cc1ccc(O)c(O)c1 (configuration not stated)	HCV inhibitor 10µM (no result: HCMV antiviral)
O=C(/C=C/c1ccc(F)cc1)NC(=S)NC1CCCCC1	none (no result: VACV Venus inh, VACV mCherry inh)
COc1ccc2oc(=N)c(C(=O)Nc3ccc(C)cc3)cc2c1	none (no result: VACV Venus inh, VACV mCherry inh)
CCCCN(C)C(=O)c1[nH]c(C(F)(F)F)nc1-c1ccccc1	none (no result: HCV inhibitor)
COc1ccc2c(CC(=O)Nc3nc(C)cs3)coc2c1	none
COc1ccc(CNC(=O)Cn2c(=O)cc(-c3ccccc3)c3c(C)nn(C)c32)cc1	none (no result: HCV inhibitor)
CC(C)CC(=O)NC(=S)Nc1ccc(N2CCCC2)c(Cl)c1	HCMV antiviral -62
Nc1ccc2cc3[nH]c4cc(N)ccc4c3nc2c1	HCV inhibitor 1.6µM, HCMV antiviral -98, VACV mCherry inh inconclusive
Cc1cc(/C=N/NC(=O)c2cccs2)c(C)n1-c1ccccc1	HCV inhibitor inconclusive, HCMV antiviral inconclusive, FMDV antiviral 13µM (no result: VACV Venus inh, VACV mCherry inh)
C[C@@H]1COc2cc(N3CCOCC3)ccc2S(=O)(=O)N1	none (no result: HCV inhibitor, VACV Venus inh, VACV mCherry inh, FMDV antiviral)
Cc1noc(C)c1CCC(=O)N1CCOc2ccc(CN3CCN(c4ccccn4)CC3)cc2C1	VACV mCherry inh inconclusive, FMDV antiviral inconclusive (no result: HCV inhibitor, HCMV antiviral)
Oc1ccc(Nc2nc(-c3ccccc3O)nc3ccccc23)cc1	HCV inhibitor 11µM (no result: VACV Venus inh, VACV mCherry inh)
CCC1CN2CCc3cc(OC)c(OC)cc3C2CC1CC1NCCc2c1[nH]c1ccc(O)cc21 (configuration not stated)	HCV inhibitor inconclusive, VACV Venus inh 5.6µM, HCMV antiviral -99, VACV mCherry inh inconclusive, FMDV antiviral inconclusive
